Source: PubChem BioAssay

target: Voltage-gated potassium channel subunit beta-2 (Rattus norvegicus) (UniProt P62483); assay: KvBeta positive modulators, primary screen, biochemical, NADPH fluorescence (AID 623); details: Recombinant KvBeta, NADPH fluorescence decrease slope, 10 min; at 10 µM; active compounds read low;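 further: fluorescence intensity change per second fitted from 20 to 320 s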
Sequence (P62483 whole entry, looked up): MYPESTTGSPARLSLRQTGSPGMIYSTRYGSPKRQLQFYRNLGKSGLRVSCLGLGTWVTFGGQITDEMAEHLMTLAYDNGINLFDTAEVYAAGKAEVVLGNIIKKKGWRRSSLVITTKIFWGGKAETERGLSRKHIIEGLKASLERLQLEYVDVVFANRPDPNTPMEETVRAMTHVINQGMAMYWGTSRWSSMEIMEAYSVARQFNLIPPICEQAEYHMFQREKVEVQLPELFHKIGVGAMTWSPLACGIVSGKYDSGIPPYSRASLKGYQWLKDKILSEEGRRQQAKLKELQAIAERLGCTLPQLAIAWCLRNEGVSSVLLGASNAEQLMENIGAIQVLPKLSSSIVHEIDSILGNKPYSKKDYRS

NADPH fluorescence slope, inactive:
Cc1ccc(C)c(S(=O)(=O)NCc2ccc(C(=O)N3CCN(C)CC3)cc2)c1 -4.8e-05
COc1ccc(S(=O)(=O)N2CCN(C3CCCCCCC3)CC2)cc1 -5.6e-05
O=C1NCCCc2c1no[n+]2[O-] -6.4e-06
Cc1ccc(S(=O)(=O)Cc2ccc(C(=O)NCCCN3CCN(C)CC3)o2)cc1 1.7e-05
COC(=O)c1[nH]c2cccc(C)c2c1NC(=O)CN1CCCc2ccccc21 6.4e-05
Cc1ccccc1NC(=O)c1ccc(NC(=O)c2ccco2)cc1 -2.6e-05
CCC(C)OC(=O)n1ccc(C(=O)Nc2nccs2)n1 (stereo not given) -1.9e-05
O=C(CCCn1c(=O)c2sccc2n(Cc2ccc(F)cc2)c1=O)NCc1ccco1 -2.1e-06
O=C(Nc1ccc(CN2CCCCC2)cc1)c1ccc2c(c1)OCO2 -1.5e-05
COc1cc(C(=O)N2c3ccccc3CC2C)cc(OC)c1OC (stereo not given) -2.6e-05
COC(=O)c1ccc(CSc2ncnc3c2nnn3-c2ccc(OC)cc2)o1 -2.7e-05
Cc1ccc2nc(CSc3nnc(-c4ccco4)n3-c3ccccc3)cc(=O)n2c1 -1.2e-06
Cc1nc(-c2cnn(-c3ccccc3)c2)c2cc(C)oc2n1 9.5e-07
COC(=O)CN1C(=O)C2(C(C#N)=C(N)Oc3c2c(C)nn3-c2ccccc2)c2ccccc21 (stereo not given) -6.6e-05
CC(=O)c1c(C)nc(C)nc1NC(=O)Cc1ccccc1 -4.2e-05
O=C1c2ccccc2C(=O)N1OCc1ccccc1 -3.7e-05
CS(=O)(=O)N(CC(=O)NCc1ccccn1)c1ccc2c(c1)OCCO2 -4.7e-06
CCOc1ccc(NC(=O)CN2CCN(CC(=O)Nc3ccc(F)c(F)c3)CC2)cc1 4.4e-05
CCNC(=O)Cn1cnc2c1c(=O)n(C)c(=O)n2C 7.5e-06
COc1ccccc1C(=O)Nc1c2c(nn1-c1cccc(C)c1C)CS(=O)(=O)C2 -4.5e-06
COc1ccc(-c2nc(N)nc(C)c2Oc2ccccc2Br)c(O)c1 6e-05
CCc1ccc(NC(=O)c2cc(-c3ccco3)on2)cc1 -4.3e-05
CCOC(=O)N1CCC(N(C(=O)Nc2ccc(Cl)c(Cl)c2)C(C)CC)CC1 (stereo not given) -7.4e-06
Cc1ccc(C)c(-n2c(Cc3cc(=O)[nH]c(=O)[nH]3)nnc2SCC(=O)NCc2ccco2)c1 -6.1e-05
CC(C)(C)OC(=O)N1CCOCCOCCN(C(=O)OC(C)(C)C)CCOCCOCC1 -6.4e-05
O=C(Nc1ccc(N2CCCC2=O)cc1)c1cccc(F)c1 2e-05
CCOC(=O)C1CCN(Cc2ccc(C(=O)OC)cc2)CC1 -4.2e-05
COc1ccc(OCC(=O)N2CCN(C(=O)c3cccs3)CC2)cc1 -5.4e-05
Cn1cnnc1SCC(=O)NCc1cccc(C(F)(F)F)c1 3.5e-05
COC(=O)Cn1c(C)nc2c(sc3nc(C)cc(C)c32)c1=O -2e-05
CC1=C(C#N)C(=O)NC(C)(C)C1 1.8e-05
Cn1c(=O)c(C(=S)NC(=O)C2CC2)c(N)n(Cc2ccccc2)c1=O -3.3e-05
CCCc1[nH]nc2c1C(c1cccc(OC(=O)c3ccco3)c1)C(C#N)=C(N)O2 (stereo not given) -8.2e-06
CC(C)c1ccc(-c2nc(N3CCCCC3)[nH]c(=O)c2C#N)cc1 -3.9e-06
Cn1cc(CC(=O)Nc2cccc(C#N)c2)c2ccccc21 -1.8e-05
CCCN(CCC)CCNC(=O)C(NS(=O)(=O)c1ccc2c(c1)CCC(=O)N2)c1ccccc1 (stereo not given) -5e-05
O=c1c2ccccc2sn1-c1ccc(S(=O)(=O)N2CCCCC2)cc1 -1.7e-05
Cc1ccc(-n2c(=O)[nH]c3c(C(N)=O)nc(CC(C)C)nc32)cc1 -0.000117
CN1CCN(C(=O)CN(Cc2ccc(Cl)cc2)S(C)(=O)=O)CC1 9.7e-06
CCOC(=O)c1sc(NC(=O)CSc2nnc(-c3ccco3)n2CC)c(C(=O)OCC)c1C -3.7e-05
